± gives the standard deviation.
What follows are sequences tested on MILI (PIWIL2) piRISC loaded with L1MC piRNA (26 nt) (assay: pre-steady-state target cleavage rate (min^-1); guide: L1MC piRNA 5'p-UAACUAAAUACUAUGCAAGCUGUAGG; MIWI and MILI are mouse PIWI proteins and EfPiwi is from a freshwater sponge; tags in brackets are library labels; higher = faster piRNA-guided slicing of the target). Conditions: auxiliary factor: 500 nM mouse GTSF1.
Outline: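 In Cleave-'n-Seq, a transcribed, DNA-blocked target RNA library (0.1 nM) was combined with 1 nM active affinity-purified piRISC bearing one synthetic guide, with or without 500 nM GTSF1 partner protein. Reactions ran in HEPES–potassium acetate buffer at 33 °C for 0–8 or 0–960 min. Uncleaved targets were sequenced and normalised to depth and to weakly complementary targets, three trials were pooled, and k3 was capped at 0.0001 min^-1. The pre-steady-state cleavage rate was obtained by fitting a burst-and-steady-state model.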

Row | Sequence | pre-steady-state target cleavage rate
1 | UCCUGGAUGUCGAAGCAUCGUAUUUAGUUA | 0.00755 ± 0.0031
2 | UCCUGGAACAGCUACGAUAGUAUUUAGUUA | 0.147 ± 0.011
3 | UCCUGGAUCAGCAACCAUAGUAUUUAGUUA | 0.116 ± 0.013
4 | UCCUCCUACAGCUUGCAUAGUAUUUAGGUA | 0.152 ± 0.045
5 | UCCUGGAUGUGCUUGCAUAGUUUUAAGUUA | 0.0104 ± 0.0059
6 | UCCUGGAUGUCGUUGCUUAGUAUUUAGAUA | 0.0162 ± 0.0057
7 | UCCUGGUACACCUUGCAUAGUAUUUACUUA | 0.108 ± 0.041
8 | UCCUCCUACAGCUUGCAUAGAUAUUAGUUA | 0.0125 ± 0.0045
9 | UCCUGGAUGUCGAUGCAUAGUAUUUAGUCUA | 0.0115 ± 0.0055
10 | UCCUGGAACAGCUUGCAAAGAAUUUAGUUA | 0.102 ± 0.037
11 | UCCUGGAUCACGUUGCAUAGUAUUUACAAA | 0.0591 ± 0.015
12 | UCCUGGAUGAGCUUGCAUAGUAUUAUCUUA | 0.00985 ± 0.0048
13 | UCCUGGAACAGCUUGCAUACUAUUUACUUA | 0.0611 ± 0.015
14 | UCCUGGAUGUCGAAGCAUAGUAUUAUAGUUA | 0.0614 ± 0.014
15 | UCCUGGAACACGAUGCAUAGUAUUUAGAAA | 0.072 ± 0.018
16 | UCCUGGAUGAGCUUGCAUUAGUAUUUAGUUA | 0.00494 ± 0.0045
17 | UCCUGGAUCACCUUGCAUAGUAUUUACUUA | 0.0587 ± 0.017

Row | Sequence | pre-steady-state target cleavage rate
18 | UCCUGGUACAGCUUGGAUAGAAUUUAGUUA | 0.0709 ± 0.025
19 | UCCUGCUACAGCUUGCAUAGUUAUUACAAA | 0.00534 ± 0.0038
20 | UCCUGGAACAGCUUGCAUAGUAAUAAGUUA | 0.103 ± 0.018
21 | UCCUGGAUGUCGAUGCAUAGUAUUUACAAA | 0.0066 ± 0.0042
22 | UCCUGGAUGUCCUAGCAUUGUAUUUAGUUA | 0.0111 ± 0.0048
23 | UCCUGGAUCAGCUUGCAAUGUAUUUAGAAA | 0.0496 ± 0.013
24 | UCCUGGAUGUCGAUGCAUAGUAUUUUCUUA | 0.011 ± 0.006
25 | UCCUGGAUGUCGUUGCAUAGUAUUUAAUUA | 0.0359 ± 0.013
26 | UCCUCCUACACGAUGCAUAGUAUUUUCAAA | 0.0649 ± 0.017
27 | UCCUGGAUCAGCUUGCAUAGUAUAUUCAAA | 0.0428 ± 0.01
28 | UCCUGGAUGUCGUUGCAUAGUAUUUAGGUA | 0.0112 ± 0.0062
29 | UCCUGGAUCAGCUUGCAUUGUAUUUACUUA | 0.146 ± 0.027
30 | UCCUCCUACAGCUUGCAAUCUAUUUAGAAA | 0.0218 ± 0.007
31 | UCCUGGAUGAGCUUGCAUAGUAUUAUCAAA | 0.00461 ± 0.0034
32 | UCCUGGAAGAGCUUGCAUAGUAUUUACUUA | 0.0737 ± 0.02
33 | UCCUGGAUGUGCUUGCAUAGUAUAAUGUUA | 0.081 ± 0.022

Same assay, conditions: auxiliary factor: none (no GTSF1)

Row | Sequence | pre-steady-state target cleavage rate
34 | UCCUGGAUGUCGAACGUAUGUAUUUCAGUUA | < 0.0001
35 | UCCUGGAUGUCGAAGCAUUGUAUAUAGUUA | < 0.0001
36 | UCCUGGAUGUCGAACGUAUGCUAUUUAGUUA | < 0.0001
37 | UCCUGGAUGUCGAACGUAUCUAUAUUGUUA | < 0.0001
38 | UCCUGGAUGUCGAACCAUACUAUUUAGUUA | < 0.0001
39 | UCCUGGAUCAGCUUGCAAUCUAUUUACAAA | < 0.0001
40 | UCCUGGAUGUCGAACCAUACAAUUUAGUUA | < 0.0001

Source: the supplement of paper PMC10338343
